This note sets out measurements from PubChem BioAssay (NCI).

The panel holds about 83,000 compounds, 20% with a hit somewhere; the sample as a whole holds those more often.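 Percent growth is the endpoint: 0 to 100 indicates growth inhibition (40 means 60% inhibition), 0 means no net growth, and negative values indicate cell death.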 Activity calls are given as the source filed them. Rule for the calls: active = growth percent below 10; inactive = the rest.

For the experiment, the system named is MDA-MB-468 breast. Kind of experiment: NCI-60 one-dose screen, 48 h (100 = growth as untreated, 0 = no growth, -100 = all killed). To be noted: 10 µM unless noted.
As for `Nc1ccc(N=Nc2ccccc2)c2cc(S(=O)(=O)O)ccc12`, the growth was 109% (inactive).

On to `CC(C)c1nc2ccccc2n1CC(=O)N/N=C/c1cccc(O)c1`, for which the growth is 98.4% (inactive).

Regarding `COc1ccc([N+](=O)[O-])c(S(=O)(=O)c2ccc(Cl)cc2)n1`, the growth is 52% (inactive).

On to `CN(C)C(C(N)=O)c1ccc(Cl)cc1` (stereo not given), for which the growth is 99.2% (inactive).

Regarding `OC1CSSC1Cn1cnc2c(Nc3ccc(F)c(Cl)c3)ncnc21` (stereo not given), the growth is 2.83% (active).

Consider `CC(C)(C)n1cc(-c2ccnc(NCCCNS(=O)(=O)c3ccccc3)c2)c(-c2cccc(O)c2)n1`, for which the growth is 9.54% (active).

Take `O=C1C=C(O)C(=O)C=C1O`: the growth is 115% (inactive).

With `CCCCCCCCN=C(NCCCCCCCC)SCc1cccc2ccccc12`, the growth was -93.9% (active).

Consider `CN(CCC#N)c1ccc(/C=C2\NC(=O)NC2=O)cc1`, for which the growth was 110% (inactive).

Consider `c1csc(-c2ccc(CNc3c4ccccc4nc4ccccc34)cc2)c1`, for which the growth is -72.5% (active).

`COc1cc2c(cc1-c1c(C)noc1C)ncc1nc(C3CCCCC3)n(C3CCC(OC(F)F)CC3)c12` (stereo not given): the growth was 29.8% (inactive).

In the case of `O=Nc1ccc2ccccc2c1O`, the growth was 68.3% (inactive).

As to `O=C1C(Cl)=C(NCCCN(CCCNC2=C(Cl)C(=O)c3ccccc3C2=O)C2=C(Cl)C(=O)c3ccccc3C2=O)C(=O)c2ccccc21`, the growth is -7.83% (active).

Regarding `CCOC(=O)NCCc1nc2c([nH]1)c(=O)n(C)c(=O)n2C`, the growth was 112% (inactive).

On to `O=C(NNC(=O)c1nc2cc(F)ccc2n2cccc12)c1cnccn1`, for which the growth is 22.2% (inactive).

For `CN1CCN(c2nc(-c3cccc4ccccc34)nc3sc4c(c23)CCCCCC4)CC1`, the growth was 77.3% (inactive).

Regarding `COc1ccc(-c2nc(/C=N/Nc3cc(C)nc4ccc(Cl)cc34)c(C)o2)cc1`, the growth was -73.7% (active).

As to `COc1cc(NCCN=C(N)NC(N)=NC(C)C)c2ncccc2c1`, the growth is -46.5% (active).

As to `CCc1ccc2c(c1)N(CCO)C1=C(C(=O)OC1)C2c1ccccc1` (stereo not given), the growth is 104% (inactive).

Regarding `O=C(Nc1c2ccccc2nc2ccccc12)c1ccccc1CN1C(=O)c2ccccc2C1=O`, the growth is 0.8% (active).

For `O=C(Nc1cccc(C(F)(F)F)c1)c1cc(-c2ccc(F)cc2F)ccc1O`, the growth is -5% (active).

`C=C(C=O)[C@@H]1CC[C@]2(COC(C)=O)CC[C@]3(C)C(CC[C@@H]4[C@@]5(C)CC[C@H](OC(C)=O)C(C)(C)[C@@H]5CC[C@]43C)[C@@H]12` (stereo not given in full): the growth was 5.16% (active).

Consider `O=C1/C(=C/c2ccc(C(F)(F)F)cc2)COc2ccc(O)cc21`, for which the growth is 100% (inactive).

In the case of `Cn1cc2c(=O)nc3c(-c4nc5ccccc5[nH]4)n[nH]n3c2n1`, the growth was 83.3% (inactive).

On to `Cc1c(O)c(=O)ccn1C1CCC(CC2CCC(n3ccc(=O)c(O)c3C)CC2)CC1` (stereo not given), for which the growth was 0.337% (active).

For the compound `Fc1ccc(-c2cn3c(-c4c[nH]c5ccc(Br)cc45)csc3n2)cc1`, the growth is 74.9% (inactive).

Regarding `O=[N+]([O-])c1cccc(-c2nc3sccn3c2-c2ccnc(NCCCNS(=O)(=O)c3cccc(F)c3)n2)c1`, the growth is -13.8% (active).

On to `O=C1c2c(c3c4cc(Br)ccc4[nH]c3c3ccc4ccccc4c23)C(=O)N1CCO`, for which the growth was 100% (inactive).

Regarding `C#CCn1c(C)cc(C)c(C#N)c1=O`, the growth was 132% (inactive).

On to `O=C1/C(=C/c2ccc([N+](=O)[O-])o2)Oc2ccccc21`, for which the growth was -50.9% (active).

For the compound `O=C(NC1C(O)OC(CO)C(O)C1O)NS(=O)(=O)c1ccc(Cl)cc1` (stereo not given), the growth is 108% (inactive).

Regarding `Cc1cc(Cl)c2ccc(N(C)C)cc2n1`, the growth was 94.3% (inactive).

Regarding `CCC(=O)Oc1ccc(/C(=C(/C)Cc2cccc(OC)c2)c2ccc(OCCN(C)C)cc2)cc1`, the growth is 76.1% (inactive).

As to `COc1ccc(-c2nn(-c3ccc(NC(=O)Nc4ccc(Cl)c(C(F)(F)F)c4)cc3)cc2-c2ccncc2)cc1Cl`, the growth is -46.4% (active).

On to `CC(C)c1c(C(=O)Nc2ccccc2)c(-c2ccccc2)c(-c2ccc(F)cc2)n1CC[C@@H]1CC=CC(=O)O1`, for which the growth is -48.3% (active).

Turning to `COc1cc(C2CC(c3ccc(Nc4nc(NCCO)nc(Nc5ccc(Cl)cc5)n4)cc3)=Nc3c(N)nc(N)nc3N2)cc(OC)c1OC` (stereo not given), the growth is 58.6% (inactive).

`COc1cccc(Cn2cc3c(c2)-c2oncc2CC3)c1`: the growth is 1.66% (active).

Consider `COc1ccc(-c2ccc(-c3ccc(-c4ccc(C(=N)N)cc4)s3)s2)cc1OC`, for which the growth was -71.4% (active).

Turning to `COc1cc(NC(C)CCCN)c2ncccc2c1Oc1ccc(Cl)cc1` (stereo not given), the growth is 58.6% (inactive).

As for `Cc1nc2ncccc2nc1Nc1ccc(S(=O)(=O)Nc2cncs2)cc1`, the growth was 97.7% (inactive).
